Source: PubChem BioAssay (EPA / NIEHS)
Values joined by “and” are separate entries in the source; they are usually repeats but may differ in a detail not shown here. Identical values can stand only once. Some compounds were tested as several samples or in several runs, with calls that do not always agree. Active and inactive are the calls of the source. Rule for the calls: active = hit-call score of the fitted dose curve at least 0.9, where 1 is the maximum; inactive = score below 0.9.

Experiment: CCTE_Shafer_MEA_dev_mutual_information_norm: CCTE's Neural Network Formation Assay for Mutual Information Normalization, Shafer Lab (AID 2284091);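 for AC50: mutual information between electrodes summarised as area under curve across four recording days; potency is for a decrease in mutual information relative to DMSO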
Settings: not given
Procedure, shortened: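 Shared information across electrodes, tracked on days 5, 7, 9 and 12 of network development and collapsed as trapezoidal area under the curve. Rat cortical cultures were treated continuously from plating, with treatment renewed at feeds on DIV 5 and 9; DMSO baseline, negative-direction fit.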

| SMILES | outcome | AC50 |
| --- | --- | --- |
| c1cc2ccc3cccc4ccc(c1)c2c34 | inactive | – |
| NS(=O)(=O)C(F)(F)C(F)(F)C(F)(F)C(F)(F)C(F)(F)C(F)(F)C(F)(F)C(F)(F)F | inactive | – |
| ClC1=C(Cl)[C@]2(Cl)[C@@H]3[C@@H]4C[C@@H]([C@H]5O[C@@H]45)[C@@H]3[C@@]1(Cl)C2(Cl)Cl | – | 15 µM (active) |
| O=C(O)C(F)(F)C(F)(F)C(F)(F)C(F)(F)C(F)(F)C(F)(F)C(F)(F)C(F)(F)F | inactive | – |
| CCOP(=S)(OCC)SCSC(C)(C)C | – | 23.4 µM (active) and 21.7 µM (active) |
| ClC(Cl)=C(c1ccc(Cl)cc1)c1ccc(Cl)cc1 | – | 2.19 µM (active) |
| ClC1=C(Cl)[C@]2(Cl)[C@@H]3[C@H]4C[C@H]([C@@H]5O[C@H]45)[C@@H]3[C@@]1(Cl)C2(Cl)Cl | inactive | – |
| C=CC(N)=O | inactive | – |
| CCC(C)(c1ccc(O)cc1)c1ccc(O)cc1 | inactive | – |
| CO/C=C(/C(=O)OC)c1ccccc1COc1cccc(C(F)(F)F)n1 | – | 183 nM (active) and 312 nM (active) |
| COc1ccc(O)c(C(C)(C)C)c1 | inactive | – |
| O=C(O)C(F)(F)C(F)(F)C(F)(F)C(F)(F)C(F)(F)F | inactive | – |
| O=S(=O)(O)C(F)(F)C(F)(F)C(F)(F)C(F)(F)F | inactive | – |
| Oc1ccc(C(c2ccc(O)cc2)(C(F)(F)F)C(F)(F)F)cc1 | inactive | – |
| ClC1=C(Cl)[C@]2(Cl)[C@@H]3[C@@H](Cl)[C@H]4O[C@H]4[C@@H]3C1(Cl)C2(Cl)Cl | inactive | – |
| O=S(=O)(O)C(F)(F)C(F)(F)C(F)(F)C(F)(F)C(F)(F)C(F)(F)F | inactive | – |
| Clc1ccc(C(c2ccccc2Cl)C(Cl)(Cl)Cl)cc1 (stereo not drawn) | – | 0.0113 µM (active) |

Experiment: UKN2_HCS_IMR90_neural_migration: University of Konstanz (UKN) Leist Lab Neural Crest Cell Migration Assay in human induced IMR90 Pluripotent Stem Cells (UKN2) (AID 2284204)
Settings: actives raise or lower the signal
Procedure, shortened: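 High-content imaging of calcein-AM and Hoechst stained cells quantifies migration into a stopper-defined gap after 24 h compound exposure. Neural crest cells from IMR90 iPSC migrated 24 h in EGF/FGF N2-S medium before dosing; DMSO baseline.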

| SMILES | outcome |
| --- | --- |
| CCOP(=S)(OCC)SCSC(C)(C)C | inactive |
| CO/C=C(/C(=O)OC)c1ccccc1COc1cccc(C(F)(F)F)n1 | inactive |
| O=S(=O)(O)C(F)(F)C(F)(F)C(F)(F)C(F)(F)F | inactive |
| O=S(=O)(O)C(F)(F)C(F)(F)C(F)(F)C(F)(F)C(F)(F)C(F)(F)F | inactive |

Experiment: IUF_NPC1b_proliferation_BrdU_72hr: Leibniz Research Institute for Environmental Medicine (IUF) 72-hour Neural Progenitor Cell Bromodeoxyuridine (BrdU) Proliferation Assay (NPC1b) (AID 2284207)
Settings: not given
Procedure, shortened: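 Human fetal cortex-derived (GW 16-19) neural progenitor spheres, 0.25-0.35 mm, one per well in EGF/FGF proliferation medium, exposed to compound for 72 h at 37C, pH 7.2-7.6. BrdU incorporation over the final 16 h read by luminescence ELISA, relative to DMSO.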

| SMILES | outcome |
| --- | --- |
| CCOP(=S)(OCC)SCSC(C)(C)C | inactive |
| C=CC(N)=O | inactive |
| CO/C=C(/C(=O)OC)c1ccccc1COc1cccc(C(F)(F)F)n1 | inactive |
| O=S(=O)(O)C(F)(F)C(F)(F)C(F)(F)C(F)(F)F | inactive |
| O=S(=O)(O)C(F)(F)C(F)(F)C(F)(F)C(F)(F)C(F)(F)C(F)(F)F | inactive |

Experiment: IUF_NPC1a_proliferation_area_72hr: Leibniz Research Institute for Environmental Medicine (IUF) 72-hour Neural Progenitor Cell Proliferation Area Assay (NPC1a) (AID 2284208)
Settings: not given
Procedure, shortened: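 Measured in 3D suspension: each well held one primary hNPC sphere grown with EGF and FGF at pH 7.2-7.6. Compound stayed on for 72 h, then area was imaged; spheres lacking growth factors defined reduced proliferation.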

| SMILES | outcome | AC50 |
| --- | --- | --- |
| CCOP(=S)(OCC)SCSC(C)(C)C | inactive | – |
| C=CC(N)=O | inactive | – |
| CO/C=C(/C(=O)OC)c1ccccc1COc1cccc(C(F)(F)F)n1 | – | 12.6 µM (active) |
| O=S(=O)(O)C(F)(F)C(F)(F)C(F)(F)C(F)(F)F | inactive | – |
| O=S(=O)(O)C(F)(F)C(F)(F)C(F)(F)C(F)(F)C(F)(F)C(F)(F)F | inactive | – |

Experiment: IUF_NPC1_viability_72hr: Viability Assessment at 72 hours in the Leibniz Research Institute for Environmental Medicine (IUF) Neural Progenitor Cell Proliferation Assay (NPC1) (AID 2284209)
Settings: not given
Procedure, shortened: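 Three-day continuous exposure of human neural progenitor spheres under EGF/FGF-driven proliferation; cell viability scored by alamar blue signal versus DMSO.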

| SMILES | outcome | AC50 |
| --- | --- | --- |
| CCOP(=S)(OCC)SCSC(C)(C)C | inactive | – |
| C=CC(N)=O | inactive | – |
| CO/C=C(/C(=O)OC)c1ccccc1COc1cccc(C(F)(F)F)n1 | – | 25.3 µM (active) |
| O=S(=O)(O)C(F)(F)C(F)(F)C(F)(F)C(F)(F)F | inactive | – |
| O=S(=O)(O)C(F)(F)C(F)(F)C(F)(F)C(F)(F)C(F)(F)C(F)(F)F | inactive | – |

Experiment: CCTE_Mundy_HCI_Cortical_Synap_Neur_Matur_NeuriteSpotCountPerNeuriteLength: CCTE's Synaptogenesis and Neurite Maturation Assay in rat cortical cells for Neurite Spot Count per Neurite Length, Mundy Lab (AID 2284210)
Settings: not given
Procedure, shortened: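 Synaptophysin spots per unit neurite length, measured by automated imaging of MAP2/synaptophysin/Hoechst-stained neurons. Cultures from rat cortex received chemical at DIV 7 with media change through DIV 12; glial growth arrested by AraC at DIV 5; DMSO baseline.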

| SMILES | AC50 | outcome |
| --- | --- | --- |
| ClC1=C(Cl)[C@]2(Cl)[C@@H]3[C@@H]4C[C@@H]([C@H]5O[C@@H]45)[C@@H]3[C@@]1(Cl)C2(Cl)Cl | 25.5 µM (active) | – |
| CCOP(=S)(OCC)SCSC(C)(C)C | 23 µM (active) | inactive |
| C=CC(N)=O | – | inactive |
| CO/C=C(/C(=O)OC)c1ccccc1COc1cccc(C(F)(F)F)n1 | 1.09 µM (active) | – |
| COc1ccc(O)c(C(C)(C)C)c1 | – | inactive |
| O=S(=O)(O)C(F)(F)C(F)(F)C(F)(F)C(F)(F)F | – | inactive |
| ClC1=C(Cl)[C@]2(Cl)[C@@H]3[C@@H](Cl)[C@H]4O[C@H]4[C@@H]3C1(Cl)C2(Cl)Cl | – | inactive |
| O=S(=O)(O)C(F)(F)C(F)(F)C(F)(F)C(F)(F)C(F)(F)C(F)(F)F | – | inactive |

Experiment: CCTE_Mundy_HCI_Cortical_Synap_Neur_Matur_BPCount: CCTE's Synaptogenesis and Neurite Maturation Assay in rat cortical cells for Branch Point Count, Mundy Lab (AID 2284211)
Settings: not given
Procedure, shortened: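 In this multiplexed morphology assay, cortical cells from rat receive chemicals at DIV 7 and are fixed at DIV 12, then immunostained and imaged; branch points are counted, with DMSO as baseline.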

| SMILES | AC50 | outcome |
| --- | --- | --- |
| CCOP(=S)(OCC)SCSC(C)(C)C | 80.7 µM (active) and 23.2 µM (active) | – |
| C=CC(N)=O | – | inactive |
| CO/C=C(/C(=O)OC)c1ccccc1COc1cccc(C(F)(F)F)n1 | 1.16 µM (active) | – |
| COc1ccc(O)c(C(C)(C)C)c1 | – | inactive |
| O=S(=O)(O)C(F)(F)C(F)(F)C(F)(F)C(F)(F)F | – | inactive |
| ClC1=C(Cl)[C@]2(Cl)[C@@H]3[C@@H](Cl)[C@H]4O[C@H]4[C@@H]3C1(Cl)C2(Cl)Cl | 3.36 µM (active) | – |
| O=S(=O)(O)C(F)(F)C(F)(F)C(F)(F)C(F)(F)C(F)(F)C(F)(F)F | – | inactive |

Experiment: CCTE_Mundy_HCI_Cortical_NOG_NeuriteCount: CCTE's Neurite Outgrowth Assay in rat cortical cells for Neurite Count, Mundy Lab (AID 2284212);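 note: cells fixed about two days after chemical exposure began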
Settings: not given
Procedure, shortened: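 Rat cortical primary cells; compound added 2 h post-plating, 1/10 dilution of working solution. Anti-betaIII-tubulin/AF488 ICC; ArrayScan neurite count vs DMSO.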

| SMILES | outcome | AC50 |
| --- | --- | --- |
| C=CC(N)=O | inactive | – |
| CO/C=C(/C(=O)OC)c1ccccc1COc1cccc(C(F)(F)F)n1 | – | 1.55 µM (active) |
| COc1ccc(O)c(C(C)(C)C)c1 | inactive | – |
| O=S(=O)(O)C(F)(F)C(F)(F)C(F)(F)C(F)(F)F | inactive | – |
| ClC1=C(Cl)[C@]2(Cl)[C@@H]3[C@@H](Cl)[C@H]4O[C@H]4[C@@H]3C1(Cl)C2(Cl)Cl | – | 16.6 µM (active) |
| O=S(=O)(O)C(F)(F)C(F)(F)C(F)(F)C(F)(F)C(F)(F)C(F)(F)F | inactive | – |
